Among the data in PubChem BioAssay are composite z-score and z-score values, retold here.

The source made the active and inactive calls.

Assay [1] relates to Plasmodium falciparum Sir2 (PF13_0152, Sir2A). The assay can be described thus: pfSir2 binders on small-molecule microarrays, primary screen, biochemical, small-molecule microarray, 635 nm fluorescence (AID 1098).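 Also: score merges spot fluorescence intensity with its signal-to-noise ratio.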 The conditions noted are these: small-molecule microarray binding, fluorescence 635 nm; higher = more signal.
Assay [2] in a line: small-molecule microarray binders of probe aDKK1, primary screen, biochemical, biotinylated probe, 635/667 nm fluorescence (AID 1099).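 Also: score merges 667nm spot fluorescence with signal to noise across triplicate slides; reference of the scale not given here.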 The conditions noted are these: higher = more signal.
A short description of assay [3]: small-molecule microarray binders of probe aCHRDL2, primary screen, biochemical, biotinylated probe, 635/667 nm fluorescence (AID 1100). The conditions noted are these: higher = more signal.
Assay [4] in a line: splicing luciferase reporter signal modulators, primary screen, spliceosome inhibition project, cell-based, HEK293, splice +/- reporter (AID 1101).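 Also: HEK293 cells carrying a splicing-competent luciferase reporter gene; test concentration not given here.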 As to conditions: luminescence, 24 h, higher = more signal, called active from +8 up or from −8 down. A general note: In a reporter assay the amount or activity of a reporter protein is the signal.
For assay [5], the target named is Fibroblast growth factor 10 (Homo sapiens) (UniProt O15520). The assay can be described thus: FGF10 binders on small-molecule microarrays, primary screen, biochemical, small-molecule microarray, 635 nm fluorescence (AID 1102). As to conditions: FGF10 binding, fluorescence 635 nm, higher = more signal.
The test system of assay [6] is glycogen synthase kinase-3 (GSK3A per assay name; protocol says GSK3B). The assay can be described thus: GSK3 binders on small-molecule microarrays, primary screen, biochemical, small-molecule microarray, 635 nm fluorescence, GSK3A (AID 1103). Also: the record names both GSK3A and GSK3B. The conditions noted are these: small-molecule microarray binding, fluorescence 635 nm; higher = more signal.
Assay [7] has as its target Epidermal growth factor receptor (Homo sapiens) (UniProt P00533). Nature of the assay: EGFR binders on small-molecule microarrays, primary screen, biochemical, small-molecule microarray, 635 nm fluorescence (AID 1104).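 Also: score merges 667 nm emission intensity with spot signal to noise over triplicate slides.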 As to conditions: EGFR binding, higher = more signal.
Assay [8] concerns the target Follistatin-related protein 3 (Homo sapiens) (UniProt O95633). The assay can be described thus: FSTL3 binders on small-molecule microarrays, primary screen, biochemical, small-molecule microarray, 635 nm fluorescence (AID 1105).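 Also: score merges emission near 667 nm and signal to noise per printed spot across three slides.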 As to conditions: FSTL3 binding, higher = more signal.
Assay [9] concerns the target Dickkopf-related protein 1 (Homo sapiens) (UniProt O94907). Nature of the assay: DKK1 binders on small-molecule microarrays, primary screen, biochemical, small-molecule microarray, 635 nm fluorescence scan (AID 1106).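 Also: score merges emission near 667 nm with signal to noise over three replicate slides.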 The conditions noted are these: DKK1 binding, higher = more signal.
Assay [10] deals with Inhibin beta A chain (activin A). Nature of the assay: INHBA (activin A) binders on microarrays, primary screen, biochemical, small-molecule microarray, 635 nm fluorescence scan (AID 1107).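 Also: mouse activin A protein probed at 4.33 µg/mL on printed slides; score merges bound-protein fluorescence near 667 nm with spot signal-to-noise.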 As to conditions: small-molecule microarray binding, higher = more signal.

Sequence of Follistatin-related protein 3 (Homo sapiens) (O95633 whole entry, looked up): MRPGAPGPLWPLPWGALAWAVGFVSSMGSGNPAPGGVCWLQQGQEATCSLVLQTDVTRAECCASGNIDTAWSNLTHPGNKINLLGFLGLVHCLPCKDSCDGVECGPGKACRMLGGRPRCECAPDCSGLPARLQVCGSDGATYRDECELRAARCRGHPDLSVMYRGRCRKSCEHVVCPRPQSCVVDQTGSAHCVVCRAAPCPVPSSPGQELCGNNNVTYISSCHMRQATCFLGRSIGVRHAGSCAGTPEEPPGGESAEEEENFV
Sequence of Dickkopf-related protein 1 (Homo sapiens) (O94907 whole entry, looked up): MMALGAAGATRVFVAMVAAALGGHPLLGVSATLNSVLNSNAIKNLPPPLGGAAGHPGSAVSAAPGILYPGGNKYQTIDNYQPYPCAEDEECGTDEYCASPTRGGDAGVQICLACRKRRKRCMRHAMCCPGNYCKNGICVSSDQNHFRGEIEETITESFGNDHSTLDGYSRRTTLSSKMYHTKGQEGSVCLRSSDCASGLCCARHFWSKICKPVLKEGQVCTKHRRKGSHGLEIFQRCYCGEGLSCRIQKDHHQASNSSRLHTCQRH
Sequence of Fibroblast growth factor 10 (Homo sapiens) (O15520 whole entry, looked up): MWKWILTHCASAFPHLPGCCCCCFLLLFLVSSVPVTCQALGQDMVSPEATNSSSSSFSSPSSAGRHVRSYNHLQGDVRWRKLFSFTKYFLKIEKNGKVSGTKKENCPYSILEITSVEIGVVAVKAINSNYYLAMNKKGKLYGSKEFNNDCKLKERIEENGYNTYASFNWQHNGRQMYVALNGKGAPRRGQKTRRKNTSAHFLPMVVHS
Sequence of Epidermal growth factor receptor (Homo sapiens) (P00533 whole entry, looked up): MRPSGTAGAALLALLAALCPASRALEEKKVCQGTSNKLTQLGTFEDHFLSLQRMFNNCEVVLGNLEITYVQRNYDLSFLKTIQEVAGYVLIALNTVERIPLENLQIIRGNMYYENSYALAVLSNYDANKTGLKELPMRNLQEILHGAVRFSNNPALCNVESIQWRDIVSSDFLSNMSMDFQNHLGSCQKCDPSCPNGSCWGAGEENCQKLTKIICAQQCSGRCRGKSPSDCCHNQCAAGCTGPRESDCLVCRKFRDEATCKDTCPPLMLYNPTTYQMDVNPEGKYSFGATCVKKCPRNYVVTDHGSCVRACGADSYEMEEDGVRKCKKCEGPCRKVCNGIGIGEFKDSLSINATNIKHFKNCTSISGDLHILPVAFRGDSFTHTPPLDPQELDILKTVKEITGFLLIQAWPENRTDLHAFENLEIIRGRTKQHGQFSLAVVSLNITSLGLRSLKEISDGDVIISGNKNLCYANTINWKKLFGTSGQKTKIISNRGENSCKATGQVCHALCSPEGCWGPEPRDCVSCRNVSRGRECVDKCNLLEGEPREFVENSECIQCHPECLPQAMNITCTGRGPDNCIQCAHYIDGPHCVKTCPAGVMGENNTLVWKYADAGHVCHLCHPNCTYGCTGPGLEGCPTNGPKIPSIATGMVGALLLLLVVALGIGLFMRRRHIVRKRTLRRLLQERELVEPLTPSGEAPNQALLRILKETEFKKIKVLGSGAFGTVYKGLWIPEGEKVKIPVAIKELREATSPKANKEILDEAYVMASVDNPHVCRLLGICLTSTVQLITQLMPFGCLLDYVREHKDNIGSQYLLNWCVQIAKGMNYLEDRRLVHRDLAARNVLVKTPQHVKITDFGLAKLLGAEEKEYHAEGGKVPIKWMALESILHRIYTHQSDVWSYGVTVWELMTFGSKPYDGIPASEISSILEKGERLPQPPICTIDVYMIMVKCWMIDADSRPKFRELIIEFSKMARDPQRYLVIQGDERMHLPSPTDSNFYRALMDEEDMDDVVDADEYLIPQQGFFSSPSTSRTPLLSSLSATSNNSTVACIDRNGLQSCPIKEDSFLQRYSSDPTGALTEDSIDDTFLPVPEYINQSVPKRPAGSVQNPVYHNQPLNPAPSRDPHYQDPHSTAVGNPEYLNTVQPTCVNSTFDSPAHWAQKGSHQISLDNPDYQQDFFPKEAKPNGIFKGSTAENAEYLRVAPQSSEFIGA

As to `COc1ccc(C(=O)Nc2ccc3c(c2)[C@]2(O[C@@H](CCO)[C@H]([Si](C)(C)c4ccc(OC)cc4)[C@H]2C)C(=O)N3Cc2ccccc2)cc1`, the composite z-score in assay [1] is 0.663; in assay [2], -0.0183; in assay [3], -0.0221; in assay [5] it was 0.572; in assay [6] it was 0.3; in [7], 0.349. The composite z-score is 0.393 in [8], 0.359 in [9] and 1.11 in assay [10]. In addition, the z-score in [4] was -3.4 (inactive).
Regarding `CCN(CC)c1ccc(N2CC=CC34O[C@@H]5/C=C\CCCOC(=O)C5[C@H]3C(=O)N(CCCCCCO)[C@@H]4C2=O)cc1` (stereo not given in full), the composite z-score is 1.96 in assay [1]; -0.202 in assay [2]; 0.733 in assay [3]; -0.983 in assay [5]; -0.521 in assay [6]; -1.4 in [7]. Also, the values for the composite z-score in [8], in [9] and in assay [10] were -0.76, -1.82 and 0.751, respectively. For the same compound, the z-score in [4] was -1.13 (inactive).
In the case of `[N-]=[N+]=Nc1ccccc1[C@H]1OC(c2ccc(OCCCO)cc2)=N[C@@]1(Cc1ccccc1)C(=O)NCc1ccccc1`, the composite z-score was 0.427 in assay [1]; 0.243 in [2]; 0.712 in [3]; 0.776 in [5]; 1.12 in assay [6]; -0.0565 in assay [7]. For the same compound, the composite z-score in [8] was 0.643; in [9], 0.865; in assay [10], 0.774. The z-score in [4] is -1.72 (inactive).
Consider `OCc1ccc(-c2cc[n+](Cc3cccc(OC(F)(F)F)c3)cc2)cc1`, for which the composite z-score in assay [1] came to 0.802; in assay [2], 0.44; in assay [3] it was 0.854; in assay [5], 0.981; in assay [6], 0.869; in assay [7], 1.33. In addition, the composite z-score in assay [8] stood at 1.48; in assay [9], 1.56; in [10] it was 1.93. Besides, the z-score in assay [4] was 1.36 (inactive).
Take `CC(C)(C)OC(=O)CC[C@]1(C(=O)O)COC(c2ccc(OCCCO)cc2)=N1`: the composite z-score in assay [1] is 0.337; in [2], 0.768; in assay [3] it was 0.553; in assay [5] it was -0.577; in [6], -0.69; in assay [7], -0.609. Further, the figures for the composite z-score in assay [8], in [9] and in [10] were -1.2, -1.51 and 0.469, respectively. In addition, the z-score in [4] is 0.14 (inactive).
With `C/C=C/[C@@H](CCn1cc([C@H](O)c2ccccc2)nn1)[Si](C)(C)c1ccc(OC)cc1`, the composite z-score is 1.53 in [1]; -0.414 in assay [2]; 0.476 in assay [3]; -0.71 in assay [5]; -0.507 in [6]; -0.849 in [7]. Also, the composite z-score is -0.748 in assay [8], -0.0219 in [9] and 0.0838 in assay [10]. Further, the z-score in assay [4] was -0.406 (inactive).
Consider `CC(C)=CCCC(C)=CC(O)C1C=CC2C(=O)N(c3ccccc3)C(=O)C2N1Nc1ccc([N+](=O)[O-])cc1` (stereo not given), for which the composite z-score in [1] was 1.29; in [2] it was -0.0499; in assay [3], 0.77; in assay [5], 0.74; in assay [6], 1.34; in assay [7], 0.0387. The composite z-score in assay [8] was 0.996; in [9] it was -0.4; in [10] it was 0.387. For the same compound, in assay [4], the z-score was 0.644 (inactive).
Turning to `N#Cc1ccc(NN2C(C(O)c3ccco3)C=CC3C(=O)N(c4ccccc4)C(=O)C32)cc1` (stereo not given), the composite z-score in assay [1] was 0.939; in [2], 0.565; in assay [3], 0.843; in [5], 0.505; in [6], -0.202; in assay [7] it was 0.0343. Also, the composite z-score came to 0.0837 in assay [8], 0.18 in [9] and 0.921 in [10]. Also, in assay [4], the z-score was 1.07 (inactive).
As for `C#CCNS(=O)(=O)N(C)C`, the composite z-score was 0.365 in assay [1]; -0.0521 in [2]; -0.55 in assay [3]; 0.296 in assay [5]; 0.642 in assay [6]; 0.469 in assay [7]. Moreover, the figures for the composite z-score in [8], in assay [9] and in [10] were 0.31, 0.216 and -0.128, respectively. For the same compound, the z-score in assay [4] was 0.0242 (inactive).
As for `C=CCC(OC(C)=O)[C@@H]1[C@@H](N(Cc2ccc(-c3ccccc3)cc2)C(=O)Cc2ccc(OC)cc2)c2cc(OCCCO)ccc2N1C(=O)c1ccc(-c2ccccc2)cc1` (stereo not given in full), the composite z-score in [1] was -0.0063; in assay [2] it was 0.073; in [3], 0.31; in assay [5] it was -0.0097; in assay [6] it was -0.15; in assay [7] it was -0.332. The composite z-score in assay [8] was -0.0062; in assay [9], -0.18; in [10] it was 1.22. In addition, the z-score in [4] is -0.757 (inactive).
`C=C[C@@H](O)[C@H]1CC(c2ccccc2)=NO1`: the composite z-score in assay [1] was 1.46; in assay [2] it was -0.187; in [3], 0.0537; in assay [5], 0.0244; in assay [6], -0.408; in assay [7] it was 0.449. Besides, the values for the composite z-score in assay [8], in [9] and in assay [10] were 0.046, 0.271 and 0.614, respectively. Moreover, the z-score in assay [4] was 0.147 (inactive).
Consider `C=CCOC(=O)[C@@H]1[C@H]2C(=O)O[C@H](c3ccccc3)[C@H](c3ccccc3)N2[C@H](c2ccc(OCCOC(=O)[C@@H]3C[C@@H]4C(=O)N[C@@H](CCCCNC(C)=O)C(=O)N4[C@@H]3c3ccc(O)cc3)cc2)[C@@]12C(=O)Nc1ccc(I)cc12`, for which the composite z-score was 1.58 in assay [1]; -0.219 in assay [2]; -0.249 in assay [3]; 1.43 in [5]; 1.27 in [6]; 1.12 in [7]. Moreover, the results for the composite z-score in assay [8], in assay [9] and in assay [10] were 1.35, 0.616 and 0.499, respectively. The z-score in [4] is 0.0887 (inactive).
`[N-]=[N+]=NCc1ccccc1C[C@]1(C(=O)NCCN2CCOCC2)COC(c2ccc(OCCCO)cc2)=N1`: the composite z-score was 1.49 in assay [1]; 0.297 in assay [2]; 0.853 in assay [3]; 0.396 in assay [5]; 0.966 in [6]; -0.553 in assay [7]. Moreover, the composite z-score in [8] is 0.101; in [9], -0.36; in [10], 0.978. The z-score in assay [4] is -0.995 (inactive).
For `C=CCC(OC(C)=O)[C@@H]1[C@@H](N(Cc2cccc3ccccc23)C(=O)Cc2ccc(F)cc2)c2cc(OCCCO)ccc2N1C(=O)Cc1ccc(OC)cc1` (stereo not given in full), the composite z-score in assay [1] is -0.44; in [2] it was -0.0312; in assay [3], 0.0398; in assay [5], 0.398; in [6], -0.0555; in assay [7] it was -0.0723. Also, the composite z-score in assay [8] is 0.665; in [9], 0.104; in assay [10], 1.25. For the same compound, the z-score in assay [4] was -1.07 (inactive).
For the compound `O=C(CS)NCCCCCNC(=O)[C@@H]1C[C@@H]2C(=O)N3CCC[C@H]3C(=O)N2[C@@H]1c1ccc(O)cc1`, the composite z-score in assay [1] was determined as 0.847; in [2] it was 0.233; in [3], 0.61; in [5], 0.598; in assay [6], 1.14; in [7] it was 0.128. Besides, the composite z-score in assay [8] was 0.0144; in assay [9], 0.219; in assay [10], 0.0603. For the same compound, the z-score in assay [4] is 0.466 (inactive).
